Source: the supplement of paper PMC10849652
About 7,900 targets were measured; listed, in parts, are those with a hit and a random draw of the rest. About 0.6% of all pairs of compound and target were hits. Values without a mark were called inactive.

Columns and labels:
Assay in all cases: log2 fold change, soluble protein after heating vs DMSO (PISA); higher = thermal stabilisation; K562 cells, 10 uM, 30 min; active = over 0.2 and 3.5 SD of the protein, either way, in both replicates (recomputed)
[1] = compound: C1COCCN1CCN2C3=CC=CC=C3N=C2NC(=O)C4=CC(=CC=C4)[N+](=O)[O-] [IRAK-1-4 Inhibitor I]
In short: (§1)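 Aliquots of K562 cells (2×10^6 cells/mL) treated with 10 μM compound for 30 min were heated for 3 min over 48°C-58°C. After pooling and extraction in PBS with 0.5% NP-40 at 4°C, soluble protein from a 21,000xg, 90 min spin was quantified by TMTpro 16plex LC-MS/MS with channel sums equalised. Thermal stability is expressed against control samples, from duplicates, as a log2 fold change.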

[2] = compound: C=CC(=O)N1CCC[C@@H](n2nc(-c3ccc(Oc4ccccc4)cc3)c3c(N)ncnc32)C1 [ibrutinib]
In short: as §1

[3] = compound: CC(=O)c1cnc2ccc(-c3cc(Cl)c(O)c(Cl)c3)nc2c1N[C@H]1CC[C@H](CN(C)C)CC1
In short: as §1

[4] = compound: CC(C)(C)Cn1c(N)nc2ccc(-c3[nH]c(C(C)(C)C)nc3-c3ccc(F)cc3)nc21 [ralimetinib]
In short: as §1

[5] = compound: CC(C)(O)CC(=O)NCCn1ccc2ncnc(Nc3ccc(Oc4cccc(C(F)(F)F)c4)c(Cl)c3)c21
In short: as §1

[6] = compound: CC(C)C1=C2N=C(C=C(N2N=C1)NCC3=CC=CC=C3)NCCCCCCN
In short: as §1

[7] = compound: CC(C)C[C@@H](C=O)NC(=O)[C@H](CC(C)C)NC(=O)[C@H](CC(C)C)NC(=O)OCc1ccccc1
In short: as §1

[8] = compound: CC(C)N(C[C@H]1O[C@@H](n2cnc3c(N)ncnc32)[C@H](O)[C@@H]1O)[C@H]1C[C@@H](CCc2nc3cc(C(C)(C)C)ccc3[nH]2)C1 [pinometostat]
In short: as §1

[9] = compound: CC1=C(C(CC(=O)N1)C2=CC=C(C=C2)C(F)(F)F)C(=O)NC3=C(C=C4C(=C3)C=NN4)F
In short: as §1

[10] = compound: CC1=C(C2=C(C=C1)C(=O)C3=CC=CC=C3N2CCCN)C
In short: as §1

[11] = compound: CC1=C(C=C(C=C1)NC(=O)C2=CC(=CC=C2)C(C)(C)C#N)NC3=CC4=C(C=C3)N=CN(C4=O)C
In short: as §1

[12] = compound: CC1=C(C=C(C=C1)NC(=O)C2=CC(=CC=C2)N(C)C)NC(=O)C3=CC=C(C=C3)O
In short: as §1

[13] = compound: CC1=CC=C(C=C1)SC2=C3C=C(SC3=CN=C2)C(=O)N
In short: as §1

[14] = compound: CC1=NC(=CC=C1)C2=C(N=C(N2)C(C)(C)C)C3=CC4=NC=CN=C4C=C3
In short: as §1

[15] = compound: CCCCN(Cc1ccc(C(=O)NO)cc1)C(=O)Nc1ccccc1 [Nexturastat A]
In short: as §1

[16] = compound: CCCS(=O)(=O)Nc1ccc(F)c(C(=O)c2c[nH]c3ncc(-c4ccc(Cl)cc4)cc23)c1F [vemurafenib]
In short: as §1

[17] = compound: CCCS(=O)(=O)Nc1ccc(F)c(C(=O)c2c[nH]c3ncc(Cl)cc23)c1F
In short: as §1

[18] = compound: CCCc1cc(C)[nH]c(=O)c1CNC(=O)c1cc(-c2ccnc(N3CCN(C)CC3)c2)cc2c1cnn2C(C)C
In short: as §1

[19] = compound: CCN(CC)Cc1ccc2cc(COC(=O)Nc3ccc(C(=O)NO)cc3)ccc2c1 [givinostat]
In short: as §1

[20] = compound: CCN(CCCOc1ccc2c(Nc3cc(CC(=O)Nc4cccc(F)c4)[nH]n3)ncnc2c1)CCOP(=O)(O)O [barasertib]
In short: as §1

UniProt O94874, sequence (O94874 whole entry, looked up): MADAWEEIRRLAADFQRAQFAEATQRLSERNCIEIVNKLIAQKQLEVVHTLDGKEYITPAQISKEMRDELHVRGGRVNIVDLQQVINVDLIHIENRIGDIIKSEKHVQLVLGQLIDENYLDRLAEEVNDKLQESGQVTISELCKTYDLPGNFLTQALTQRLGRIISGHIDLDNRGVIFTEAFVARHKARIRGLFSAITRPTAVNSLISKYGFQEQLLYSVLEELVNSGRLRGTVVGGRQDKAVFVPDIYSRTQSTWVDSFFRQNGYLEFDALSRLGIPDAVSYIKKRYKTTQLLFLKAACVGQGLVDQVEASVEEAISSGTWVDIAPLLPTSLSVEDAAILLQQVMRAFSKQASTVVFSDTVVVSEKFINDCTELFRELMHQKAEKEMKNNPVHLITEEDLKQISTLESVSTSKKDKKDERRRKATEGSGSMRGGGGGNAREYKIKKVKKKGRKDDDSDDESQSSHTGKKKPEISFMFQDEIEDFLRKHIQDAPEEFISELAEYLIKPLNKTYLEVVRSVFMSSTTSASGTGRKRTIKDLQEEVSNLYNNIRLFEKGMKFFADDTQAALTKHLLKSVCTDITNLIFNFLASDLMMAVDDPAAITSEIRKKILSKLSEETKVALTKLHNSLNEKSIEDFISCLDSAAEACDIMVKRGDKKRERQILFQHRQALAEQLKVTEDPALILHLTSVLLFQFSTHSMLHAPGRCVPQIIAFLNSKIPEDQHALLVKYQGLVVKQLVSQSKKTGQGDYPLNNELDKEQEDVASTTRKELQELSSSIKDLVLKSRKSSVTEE
UniProt Q8NDZ6, sequence (Q8NDZ6 whole entry, looked up): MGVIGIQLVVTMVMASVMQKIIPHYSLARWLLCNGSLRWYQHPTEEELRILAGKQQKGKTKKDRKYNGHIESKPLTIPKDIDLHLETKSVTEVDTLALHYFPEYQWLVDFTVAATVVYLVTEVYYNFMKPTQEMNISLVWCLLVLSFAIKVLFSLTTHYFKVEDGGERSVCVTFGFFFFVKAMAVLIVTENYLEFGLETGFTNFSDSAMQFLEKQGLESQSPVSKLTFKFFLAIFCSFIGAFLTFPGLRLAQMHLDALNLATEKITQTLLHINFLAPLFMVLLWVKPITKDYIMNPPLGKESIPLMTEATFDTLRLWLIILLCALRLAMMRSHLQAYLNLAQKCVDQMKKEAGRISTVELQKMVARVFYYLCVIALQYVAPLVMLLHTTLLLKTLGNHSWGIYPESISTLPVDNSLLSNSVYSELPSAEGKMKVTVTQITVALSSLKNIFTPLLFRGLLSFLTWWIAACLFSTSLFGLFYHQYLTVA
UniProt Q5U3C3, sequence (Q5U3C3 whole entry, looked up): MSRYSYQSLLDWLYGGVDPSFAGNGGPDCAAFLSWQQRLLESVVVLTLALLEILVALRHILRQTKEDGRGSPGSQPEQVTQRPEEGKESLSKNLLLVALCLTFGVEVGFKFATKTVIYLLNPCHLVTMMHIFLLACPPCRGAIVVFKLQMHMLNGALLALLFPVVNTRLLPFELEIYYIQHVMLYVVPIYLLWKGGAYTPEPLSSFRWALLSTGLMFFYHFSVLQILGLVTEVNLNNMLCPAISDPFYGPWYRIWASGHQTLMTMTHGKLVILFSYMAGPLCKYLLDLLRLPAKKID
UniProt A5PLN9, sequence (A5PLN9 whole entry, looked up): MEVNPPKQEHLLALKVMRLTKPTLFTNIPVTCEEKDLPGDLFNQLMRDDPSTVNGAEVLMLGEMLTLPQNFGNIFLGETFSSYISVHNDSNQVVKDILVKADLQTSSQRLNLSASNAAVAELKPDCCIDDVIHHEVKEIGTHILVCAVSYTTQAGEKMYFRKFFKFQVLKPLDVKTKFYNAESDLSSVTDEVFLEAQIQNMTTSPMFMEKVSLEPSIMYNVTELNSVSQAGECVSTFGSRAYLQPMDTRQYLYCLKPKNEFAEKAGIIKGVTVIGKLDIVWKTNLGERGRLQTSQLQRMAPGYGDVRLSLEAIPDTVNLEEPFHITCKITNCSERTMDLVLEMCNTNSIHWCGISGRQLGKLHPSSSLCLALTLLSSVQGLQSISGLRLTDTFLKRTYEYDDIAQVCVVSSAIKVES
UniProt Q8IWA0, sequence (Q8IWA0 whole entry, looked up): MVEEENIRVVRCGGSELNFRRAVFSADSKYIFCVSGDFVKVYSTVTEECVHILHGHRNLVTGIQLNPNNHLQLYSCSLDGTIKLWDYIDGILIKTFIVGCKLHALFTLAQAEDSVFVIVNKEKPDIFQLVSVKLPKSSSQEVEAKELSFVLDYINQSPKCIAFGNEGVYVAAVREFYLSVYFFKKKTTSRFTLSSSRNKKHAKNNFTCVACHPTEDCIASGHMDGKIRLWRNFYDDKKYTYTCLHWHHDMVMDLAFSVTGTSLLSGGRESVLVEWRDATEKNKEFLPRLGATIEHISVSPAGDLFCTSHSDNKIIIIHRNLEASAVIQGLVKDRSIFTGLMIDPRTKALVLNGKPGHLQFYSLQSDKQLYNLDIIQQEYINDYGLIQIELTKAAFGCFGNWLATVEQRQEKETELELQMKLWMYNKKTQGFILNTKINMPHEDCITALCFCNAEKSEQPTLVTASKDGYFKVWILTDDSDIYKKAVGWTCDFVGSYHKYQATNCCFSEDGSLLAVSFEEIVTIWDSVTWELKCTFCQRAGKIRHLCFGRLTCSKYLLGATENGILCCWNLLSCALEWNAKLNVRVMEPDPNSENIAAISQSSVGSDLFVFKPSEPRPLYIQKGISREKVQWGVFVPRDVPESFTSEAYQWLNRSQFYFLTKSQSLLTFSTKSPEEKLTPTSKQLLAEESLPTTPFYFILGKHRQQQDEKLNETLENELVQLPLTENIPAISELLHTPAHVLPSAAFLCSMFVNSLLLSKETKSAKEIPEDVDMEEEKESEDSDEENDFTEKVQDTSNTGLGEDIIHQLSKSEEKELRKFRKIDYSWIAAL
UniProt Q6PID6, sequence (Q6PID6 whole entry, looked up): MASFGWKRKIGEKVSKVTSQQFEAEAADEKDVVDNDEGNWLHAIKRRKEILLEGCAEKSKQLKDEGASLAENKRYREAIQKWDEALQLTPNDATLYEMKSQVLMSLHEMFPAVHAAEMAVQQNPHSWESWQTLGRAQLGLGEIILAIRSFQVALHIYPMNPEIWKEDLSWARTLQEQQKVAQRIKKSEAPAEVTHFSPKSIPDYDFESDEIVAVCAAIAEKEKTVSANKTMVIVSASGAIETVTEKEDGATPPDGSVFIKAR
UniProt Q96K49, sequence (Q96K49 whole entry, looked up): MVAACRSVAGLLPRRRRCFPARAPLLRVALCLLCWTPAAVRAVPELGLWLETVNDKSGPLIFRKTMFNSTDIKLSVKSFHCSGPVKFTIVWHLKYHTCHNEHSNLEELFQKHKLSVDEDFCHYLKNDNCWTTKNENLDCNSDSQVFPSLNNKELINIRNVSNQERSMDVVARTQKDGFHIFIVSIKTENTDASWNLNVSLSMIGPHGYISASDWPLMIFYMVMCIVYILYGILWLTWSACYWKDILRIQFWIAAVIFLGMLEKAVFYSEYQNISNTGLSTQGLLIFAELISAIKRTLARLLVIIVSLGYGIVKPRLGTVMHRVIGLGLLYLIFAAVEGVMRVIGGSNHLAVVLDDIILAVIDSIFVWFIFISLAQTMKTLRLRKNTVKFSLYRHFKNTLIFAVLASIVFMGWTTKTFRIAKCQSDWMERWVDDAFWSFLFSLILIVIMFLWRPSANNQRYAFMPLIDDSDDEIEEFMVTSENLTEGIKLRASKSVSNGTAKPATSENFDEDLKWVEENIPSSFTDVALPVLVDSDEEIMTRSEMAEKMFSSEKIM
UniProt O60784, sequence (O60784 whole entry, looked up): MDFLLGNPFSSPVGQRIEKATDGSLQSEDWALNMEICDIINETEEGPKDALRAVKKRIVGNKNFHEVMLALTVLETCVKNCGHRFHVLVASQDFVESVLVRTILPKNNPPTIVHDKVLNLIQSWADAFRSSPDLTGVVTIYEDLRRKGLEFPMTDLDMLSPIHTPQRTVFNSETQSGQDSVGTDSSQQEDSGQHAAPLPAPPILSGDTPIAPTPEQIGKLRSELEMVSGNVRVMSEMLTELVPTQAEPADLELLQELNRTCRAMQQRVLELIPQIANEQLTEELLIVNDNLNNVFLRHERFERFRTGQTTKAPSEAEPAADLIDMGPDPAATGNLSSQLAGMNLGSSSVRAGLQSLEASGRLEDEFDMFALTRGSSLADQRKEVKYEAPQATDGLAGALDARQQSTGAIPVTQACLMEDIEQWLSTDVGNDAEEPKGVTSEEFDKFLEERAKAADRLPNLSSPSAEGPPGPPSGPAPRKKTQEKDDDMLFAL
UniProt Q9H267, sequence (Q9H267 whole entry, looked up): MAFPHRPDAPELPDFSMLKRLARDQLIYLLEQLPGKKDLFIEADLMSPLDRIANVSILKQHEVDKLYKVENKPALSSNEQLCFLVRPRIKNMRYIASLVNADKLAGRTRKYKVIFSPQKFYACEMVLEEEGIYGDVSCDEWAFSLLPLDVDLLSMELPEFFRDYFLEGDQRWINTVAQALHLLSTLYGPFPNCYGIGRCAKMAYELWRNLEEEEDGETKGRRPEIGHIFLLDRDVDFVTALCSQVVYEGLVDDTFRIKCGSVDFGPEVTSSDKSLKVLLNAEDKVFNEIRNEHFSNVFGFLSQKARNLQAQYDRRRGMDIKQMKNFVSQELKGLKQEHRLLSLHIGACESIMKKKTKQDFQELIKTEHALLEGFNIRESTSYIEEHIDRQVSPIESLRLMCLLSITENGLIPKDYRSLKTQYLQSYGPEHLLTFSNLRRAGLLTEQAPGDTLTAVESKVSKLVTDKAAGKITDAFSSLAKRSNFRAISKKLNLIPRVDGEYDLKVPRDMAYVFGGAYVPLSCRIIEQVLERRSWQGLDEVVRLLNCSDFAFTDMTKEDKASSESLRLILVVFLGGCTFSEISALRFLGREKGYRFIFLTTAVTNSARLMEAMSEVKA
UniProt Q9BQB6, sequence (Q9BQB6 whole entry, looked up): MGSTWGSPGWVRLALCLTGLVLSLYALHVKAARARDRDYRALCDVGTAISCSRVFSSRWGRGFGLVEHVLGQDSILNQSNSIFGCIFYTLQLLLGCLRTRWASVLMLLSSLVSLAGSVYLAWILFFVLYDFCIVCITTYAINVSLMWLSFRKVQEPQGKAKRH

| Target | log2 fold change [1] | log2 fold change [2] | log2 fold change [3] | log2 fold change [4] | log2 fold change [5] | log2 fold change [6] | log2 fold change [7] | log2 fold change [8] | log2 fold change [9] | log2 fold change [10] | log2 fold change [11] | log2 fold change [12] | log2 fold change [13] | log2 fold change [14] | log2 fold change [15] | log2 fold change [16] | log2 fold change [17] | log2 fold change [18] | log2 fold change [19] | log2 fold change [20] |
| --- | --- | --- | --- | --- | --- | --- | --- | --- | --- | --- | --- | --- | --- | --- | --- | --- | --- | --- | --- | --- |
| XRCC5 (UniProt P13010) | -0.264 | -0.104 | -0.214 | 0.083 | -0.175 | -0.505 (active) | 0.126 | -0.01 | 0 | -0.065 | 0.073 | -0.08 | 0.044 | 0.143 | 0.033 | 0.115 | 0.189 | 0.109 | 0.234 | 0.143 |
| UFL1 (UniProt O94874) | -0.048 | -0.037 | -0.022 | 0.073 | -0.055 | -0.142 | 0.015 | 0.042 | -0.017 | 0.026 | -0.009 | -0.089 | 0.011 | 0.048 | 0.091 | 0.083 | 0.089 | 0.043 | 0.08 | 0.031 |
| VPS33B (UniProt Q9H267) | -0.049 | -0.041 | -0.068 | 0.057 | -0.107 | -0.178 | 0.098 | 0.156 | 0 | 0.049 | -0.05 | -0.037 | -0.015 | -0.02 | 0.032 | 0.087 | 0.069 | 0.111 | 0.029 | 0.088 |
| TRAPPC6B (UniProt Q86SZ2) | -0.022 | 0.032 | -0.001 | -0.015 | -0.138 | 0.032 | 0.032 | -0.036 | 0.004 | 0.004 | 0.022 | -0.01 | 0.049 | 0.07 | -0.097 | 0.009 | 0.02 | -0.063 | -0.02 | 0.008 |
| TNFRSF8 (UniProt P28908) | 0.056 | 0.046 | 0.005 | -0.143 | 0.016 | 0.219 (active) | 0.074 | -0.01 | 0.003 | -0.022 | -0.047 | 0.01 | -0.076 | -0.005 | 0.008 | -0.028 | -0.015 | 0.031 | -0.007 | -0.006 |
| TRAPPC13 isoform 5 (UniProt A5PLN9) | -0.06 | -0.047 | -0.121 | -0.048 | -0.093 | -0.014 | 0.026 | 0.033 | -0.06 | -0.047 | 0.022 | 0.008 | 0.006 | 0.043 | 0.024 | 0.074 | 0.113 | 0.095 | 0.025 | 0.002 |
| TRAPPC8 (UniProt Q9Y2L5) | -0.02 | 0.015 | -0.02 | 0.011 | -0.056 | -0.071 | 0.044 | 0.072 | 0.002 | 0.003 | 0.079 | -0.036 | -0.009 | -0.022 | 0.024 | 0.026 | 0.066 | 0.012 | 0.066 | 0.033 |
| TOM1 isoform 2 (UniProt O60784) | 0.101 | 0.013 | 0.028 | 0.071 | -0.017 | -0.302 | 0.033 | 0.023 | -0.006 | 0.16 | 0.17 | 0.026 | 0.02 | 0.051 | -0.028 | 0.17 | 0.041 | 0 | 0.013 | -0.01 |
| TMEM87B (UniProt Q96K49) | 0.139 | -0.084 | -0.046 | -0.086 | -0.204 | -0.39 (active) | -0.007 | 0.065 | 0.057 | 0.029 | -0.018 | -0.013 | 0.112 | -0.008 | -0.059 | -0.048 | -0.028 | 0.008 | -0.063 | 0.048 |
| TMEM208 (UniProt Q9BTX3) | 0.04 | -0.09 | 0.078 | -0.145 | -0.088 | -0.412 (active) | 0.046 | 0.081 | -0.016 | 0.081 | -0.093 | 0.005 | 0.037 | -0.022 | -0.112 | -0.06 | 0.035 | -0.219 | 0.097 | -0.012 |
| TTC33 (UniProt Q6PID6) | 0.059 | 0.058 | -0.121 | 0.009 | -0.023 | -0.075 | 0.139 | 0.111 |  |  | -0.046 | -0.025 | -0.059 | -0.189 | 0.026 | -0.07 | -0.002 | -0.471 | -0.062 | 0.079 |
| TMEM161B (UniProt Q8NDZ6) | 0.06 | -0.039 | 0.008 | -0.097 | -0.227 (active) | -0.052 | 0.015 | -0.002 | -0.031 | 0.022 | 0.003 | -0.012 | 0.026 | 0.008 | -0.063 | 0.079 | 0.053 | 0.012 | 0.032 | -0.037 |
| VKORC1 (UniProt Q9BQB6) | -0.056 | 0.024 | -0.033 | -0.052 |  | -0.306 | -0.029 | 0.092 | 0.007 | 0.049 | 0.064 | -0.04 | 0.001 | -0.325 (active) |  | -0.023 | 0.117 | -0.017 | -0.006 | 0.048 |
| TMEM164 (UniProt Q5U3C3) | 0.057 | -0.036 | -0.088 |  | -0.025 | -0.309 |  | -0.073 | -0.08 | 0.066 | 0.288 |  | 0.05 | -0.047 | -0.142 | -0.083 | 0.078 | -0.305 | -0.038 | -0.095 |
| WDR75 (UniProt Q8IWA0) | -0.081 | -0.026 | -0.196 | 0.189 | 0.012 |  | 0.178 | 0.197 | 0.058 | 0.402 |  | 0.007 | 0.043 | -0.053 | 0.395 | -0.126 | -0.069 | 0.107 |  | 0.025 |
